Data as given in the supplement of paper PMC11732987, “Enantioselective OTUD7B fragment discovery through chemoproteomics screening and high-throughput optimisation” (Communications Chemistry, 2025).

How the values were obtained:
Experiment in all cases: log2 ratio of Biotin-Ahx-Ub-VS probe labelling (fragment/DMSO); higher = less target engagement (more negative = stronger competition), active = hit call of the paper (q ≤ 0.05, log2 ratio ≤ -1)
Settings in all cases: compound concentration: 200 uM; treatment time: 3 h
ALG13 = target: T1, ALG13 (UniProt Q9NP73)
T1 sequence (whole entry): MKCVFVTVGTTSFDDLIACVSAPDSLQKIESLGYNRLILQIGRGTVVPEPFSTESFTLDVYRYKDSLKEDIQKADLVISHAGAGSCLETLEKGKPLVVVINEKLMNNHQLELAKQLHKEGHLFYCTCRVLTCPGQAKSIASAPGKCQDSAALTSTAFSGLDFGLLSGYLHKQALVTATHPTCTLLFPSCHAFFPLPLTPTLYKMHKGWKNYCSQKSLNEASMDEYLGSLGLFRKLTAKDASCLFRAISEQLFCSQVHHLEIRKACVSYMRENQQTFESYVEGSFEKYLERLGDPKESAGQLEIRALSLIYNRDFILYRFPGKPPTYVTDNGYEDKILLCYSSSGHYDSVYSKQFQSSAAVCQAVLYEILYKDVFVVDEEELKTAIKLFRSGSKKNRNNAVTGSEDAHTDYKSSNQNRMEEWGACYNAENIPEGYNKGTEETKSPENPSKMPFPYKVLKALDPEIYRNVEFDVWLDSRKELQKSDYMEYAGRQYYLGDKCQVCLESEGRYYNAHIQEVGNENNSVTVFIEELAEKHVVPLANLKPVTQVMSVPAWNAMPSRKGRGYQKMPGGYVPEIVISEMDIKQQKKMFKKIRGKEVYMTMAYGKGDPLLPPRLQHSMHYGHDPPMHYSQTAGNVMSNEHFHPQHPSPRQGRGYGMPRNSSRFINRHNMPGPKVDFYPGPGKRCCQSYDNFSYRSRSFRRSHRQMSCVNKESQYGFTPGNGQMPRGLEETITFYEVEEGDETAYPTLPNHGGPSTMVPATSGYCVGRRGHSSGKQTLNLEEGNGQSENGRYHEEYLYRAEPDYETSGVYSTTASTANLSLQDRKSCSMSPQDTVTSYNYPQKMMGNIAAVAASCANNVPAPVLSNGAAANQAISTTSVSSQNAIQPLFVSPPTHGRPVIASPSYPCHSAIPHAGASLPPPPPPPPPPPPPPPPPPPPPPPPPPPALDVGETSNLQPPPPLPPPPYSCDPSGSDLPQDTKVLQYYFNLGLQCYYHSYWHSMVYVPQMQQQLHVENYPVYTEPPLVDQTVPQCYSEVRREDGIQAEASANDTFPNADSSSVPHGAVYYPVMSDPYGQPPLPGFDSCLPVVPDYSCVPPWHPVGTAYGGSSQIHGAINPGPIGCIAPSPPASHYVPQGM
In short: (§1)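 Lysate from HEK293T cells, 495 µg per sample in Tris/CHAPS/IGEPAL buffer with protease inhibitors, was treated for 3 h in triplicate with fragment at 200 µM or vehicle. Biotin-Ahx-Ub-VS was next added at 0.5 µM final for 1 h. The labelled DUBs were enriched with NeutrAvidin, digested with LysC and trypsin, and run by diaPASEF LC-MS/MS, with values given as average log2 fragment/vehicle ratios by unpaired t-test on global-median-normalised Spectronaut quantities of proteins with ≥2 unique peptides.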

ATXN3 = ATXN3 (UniProt P54252)
ATXN3, sequence (P54252 whole entry): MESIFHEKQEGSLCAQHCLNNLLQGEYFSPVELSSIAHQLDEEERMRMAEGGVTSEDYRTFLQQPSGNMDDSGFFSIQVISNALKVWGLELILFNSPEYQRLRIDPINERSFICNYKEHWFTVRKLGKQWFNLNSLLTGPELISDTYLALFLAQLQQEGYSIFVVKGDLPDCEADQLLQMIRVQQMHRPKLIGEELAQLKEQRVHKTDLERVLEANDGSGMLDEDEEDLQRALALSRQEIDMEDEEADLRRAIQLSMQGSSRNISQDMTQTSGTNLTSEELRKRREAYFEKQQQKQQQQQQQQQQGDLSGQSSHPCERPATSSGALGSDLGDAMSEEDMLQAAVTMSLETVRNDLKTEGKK
In short: as §1

BAP1 = target: T2, BAP1 (UniProt Q92560)
T2 sequence (whole entry): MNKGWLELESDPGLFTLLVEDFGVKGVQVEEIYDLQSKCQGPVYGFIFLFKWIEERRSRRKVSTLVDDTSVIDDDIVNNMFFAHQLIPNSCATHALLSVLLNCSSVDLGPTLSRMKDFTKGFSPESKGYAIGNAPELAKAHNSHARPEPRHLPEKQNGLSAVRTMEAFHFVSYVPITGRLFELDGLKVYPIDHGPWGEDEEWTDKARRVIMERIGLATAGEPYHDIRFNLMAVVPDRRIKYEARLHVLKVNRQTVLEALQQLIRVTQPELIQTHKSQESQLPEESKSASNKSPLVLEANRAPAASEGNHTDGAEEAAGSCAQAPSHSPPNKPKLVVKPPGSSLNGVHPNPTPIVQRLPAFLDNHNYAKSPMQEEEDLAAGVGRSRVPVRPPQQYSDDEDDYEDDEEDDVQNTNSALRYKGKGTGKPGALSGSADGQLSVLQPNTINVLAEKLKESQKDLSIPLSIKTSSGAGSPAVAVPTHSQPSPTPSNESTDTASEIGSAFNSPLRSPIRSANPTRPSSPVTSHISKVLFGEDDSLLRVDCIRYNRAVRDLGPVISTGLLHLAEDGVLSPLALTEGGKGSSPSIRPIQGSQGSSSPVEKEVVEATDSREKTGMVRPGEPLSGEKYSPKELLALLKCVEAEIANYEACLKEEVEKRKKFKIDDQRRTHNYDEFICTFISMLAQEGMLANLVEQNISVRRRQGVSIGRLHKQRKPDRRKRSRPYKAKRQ
In short: as §1

EIF3F = EIF3F (UniProt O00303)
EIF3F, sequence (O00303 whole entry): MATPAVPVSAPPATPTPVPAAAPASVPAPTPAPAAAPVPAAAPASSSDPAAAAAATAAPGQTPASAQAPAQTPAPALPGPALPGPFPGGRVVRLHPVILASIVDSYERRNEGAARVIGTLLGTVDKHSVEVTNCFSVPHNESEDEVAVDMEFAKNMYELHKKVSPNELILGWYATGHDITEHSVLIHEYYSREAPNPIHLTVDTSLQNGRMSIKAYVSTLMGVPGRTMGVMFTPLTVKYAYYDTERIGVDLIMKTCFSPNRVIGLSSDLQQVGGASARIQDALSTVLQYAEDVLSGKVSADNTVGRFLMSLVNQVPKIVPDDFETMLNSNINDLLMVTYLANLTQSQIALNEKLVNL
In short: as §1

EIF3H = EIF3H (UniProt O15372)
EIF3H, sequence (O15372 whole entry): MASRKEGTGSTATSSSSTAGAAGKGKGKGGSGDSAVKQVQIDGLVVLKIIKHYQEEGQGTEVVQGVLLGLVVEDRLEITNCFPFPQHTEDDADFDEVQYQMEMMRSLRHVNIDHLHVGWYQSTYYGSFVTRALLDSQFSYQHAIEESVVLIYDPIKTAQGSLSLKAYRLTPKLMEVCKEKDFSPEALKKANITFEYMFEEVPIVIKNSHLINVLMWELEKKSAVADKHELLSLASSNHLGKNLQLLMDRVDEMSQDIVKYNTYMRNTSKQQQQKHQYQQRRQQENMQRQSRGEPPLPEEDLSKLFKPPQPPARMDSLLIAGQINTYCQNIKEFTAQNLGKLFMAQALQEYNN
In short: as §1

FAM105A = target: T3, FAM105A (UniProt Q9NUU6)
T3 sequence (whole entry): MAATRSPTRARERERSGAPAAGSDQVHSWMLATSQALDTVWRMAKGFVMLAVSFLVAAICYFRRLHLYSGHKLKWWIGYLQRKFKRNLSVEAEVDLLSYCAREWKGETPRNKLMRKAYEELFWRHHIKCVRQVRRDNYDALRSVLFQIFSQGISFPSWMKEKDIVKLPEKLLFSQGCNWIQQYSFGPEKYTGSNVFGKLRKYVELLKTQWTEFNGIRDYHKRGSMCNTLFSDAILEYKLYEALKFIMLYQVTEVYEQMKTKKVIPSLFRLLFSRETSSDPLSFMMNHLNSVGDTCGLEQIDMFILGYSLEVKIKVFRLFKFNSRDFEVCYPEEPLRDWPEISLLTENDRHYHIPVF
In short: as §1

OTUB1 = OTUB1 (UniProt Q96FW1)
OTUB1, sequence (Q96FW1 whole entry): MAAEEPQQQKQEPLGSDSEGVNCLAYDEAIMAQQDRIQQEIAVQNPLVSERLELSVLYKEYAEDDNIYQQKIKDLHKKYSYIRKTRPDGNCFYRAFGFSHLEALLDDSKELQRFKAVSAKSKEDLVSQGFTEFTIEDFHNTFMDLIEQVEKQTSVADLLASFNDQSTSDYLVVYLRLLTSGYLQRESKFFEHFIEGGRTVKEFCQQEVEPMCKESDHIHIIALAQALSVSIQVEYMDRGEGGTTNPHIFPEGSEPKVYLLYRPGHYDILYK
In short: as §1

OTUD4 = target: T4, OTUD4 (UniProt Q01804)
T4 sequence (whole entry): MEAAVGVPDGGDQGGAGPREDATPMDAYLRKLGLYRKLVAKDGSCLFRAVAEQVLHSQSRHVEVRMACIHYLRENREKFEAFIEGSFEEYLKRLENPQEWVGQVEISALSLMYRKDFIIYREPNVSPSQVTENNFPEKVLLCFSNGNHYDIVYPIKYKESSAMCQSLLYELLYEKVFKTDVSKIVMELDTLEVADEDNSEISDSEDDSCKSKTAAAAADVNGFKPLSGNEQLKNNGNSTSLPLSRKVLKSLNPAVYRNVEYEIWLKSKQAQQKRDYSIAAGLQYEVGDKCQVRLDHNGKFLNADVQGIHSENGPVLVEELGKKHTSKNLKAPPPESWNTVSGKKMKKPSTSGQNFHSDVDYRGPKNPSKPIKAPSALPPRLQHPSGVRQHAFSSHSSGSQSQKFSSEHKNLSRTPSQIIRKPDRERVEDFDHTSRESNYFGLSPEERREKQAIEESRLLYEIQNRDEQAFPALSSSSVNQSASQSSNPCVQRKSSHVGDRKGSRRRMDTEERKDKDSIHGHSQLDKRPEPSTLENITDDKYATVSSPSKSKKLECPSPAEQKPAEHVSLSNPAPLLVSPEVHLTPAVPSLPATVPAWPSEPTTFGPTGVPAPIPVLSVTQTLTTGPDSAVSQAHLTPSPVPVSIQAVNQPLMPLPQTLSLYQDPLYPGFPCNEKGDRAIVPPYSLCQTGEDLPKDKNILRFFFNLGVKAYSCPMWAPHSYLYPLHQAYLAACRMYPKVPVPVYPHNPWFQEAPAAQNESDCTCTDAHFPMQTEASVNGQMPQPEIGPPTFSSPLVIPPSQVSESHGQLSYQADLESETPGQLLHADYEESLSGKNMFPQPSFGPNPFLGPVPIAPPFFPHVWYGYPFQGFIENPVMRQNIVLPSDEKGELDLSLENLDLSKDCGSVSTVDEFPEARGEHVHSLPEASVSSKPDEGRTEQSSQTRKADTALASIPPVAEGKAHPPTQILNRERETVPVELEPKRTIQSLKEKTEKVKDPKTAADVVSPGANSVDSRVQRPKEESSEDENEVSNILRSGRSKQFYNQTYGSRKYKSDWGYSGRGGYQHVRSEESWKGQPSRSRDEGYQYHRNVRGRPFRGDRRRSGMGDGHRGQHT
In short: as §1

OTUD5 = target: T5, OTUD5 (UniProt Q96G74)
T5 sequence (whole entry): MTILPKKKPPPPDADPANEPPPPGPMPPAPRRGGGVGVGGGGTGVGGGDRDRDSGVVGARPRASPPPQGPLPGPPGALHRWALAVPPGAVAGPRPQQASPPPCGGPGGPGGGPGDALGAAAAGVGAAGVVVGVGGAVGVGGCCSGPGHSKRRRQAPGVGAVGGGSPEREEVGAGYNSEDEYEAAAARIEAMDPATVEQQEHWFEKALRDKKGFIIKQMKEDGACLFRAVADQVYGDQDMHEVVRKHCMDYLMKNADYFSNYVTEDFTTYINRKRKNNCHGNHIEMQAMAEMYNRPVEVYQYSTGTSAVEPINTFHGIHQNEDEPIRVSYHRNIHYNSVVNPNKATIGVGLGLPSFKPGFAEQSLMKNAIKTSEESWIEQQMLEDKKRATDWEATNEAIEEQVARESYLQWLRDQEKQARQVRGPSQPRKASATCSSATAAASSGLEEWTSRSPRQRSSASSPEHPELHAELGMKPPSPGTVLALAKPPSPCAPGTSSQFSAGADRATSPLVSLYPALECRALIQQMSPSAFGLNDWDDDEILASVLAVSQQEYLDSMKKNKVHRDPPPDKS
In short: as §1

Measured: log2 ratio of Biotin-Ahx-Ub-VS probe labelling

Cc1ccc(CC(NC(=O)CCl)c2ccccn2)cc1.Cl (centres undefined)
inactive: ALG13 -0.831 | ATXN3 0.249 | BAP1 -0.525 | EIF3F -0.0559 | EIF3H 0.165 | FAM105A -0.348 | OTUB1 -0.0206 | OTUD4 0.0988 | OTUD5 -0.157
